# Source: PubChem (The Scripps Research Institute Molecular Screening Center)
# A selection: hits, their analogues and other compounds. The true share with any hit is near 2.3%.
# CHO-K1 Ca PAM: counter-screen for M1 PAMs: effect in parental CHO-K1 cells | AID 602247 | activation, % at 3 µM | ATP EC20, Fluo-8 calcium fluorescence; 0% at ATP EC20, 100% at ATP max | hit rate 0.02% among 360,000;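 active = activation above the run cutoff, the mean activation of all test compounds plus 3 SD, cut at about 40% in these data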;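 note: peak over basal fluorescence ratio in a 140 s read after ATP addition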
# CHO-K1 Ca antag: nonselective inhibitor or artifact in parental CHO-K1 cells; hit rate 0.6% among 360,000; inhibition, % at 3 µM; ATP-induced calcium, Fluo-8 fluorescence;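 active = inhibition above a per-plate cutoff, the plate's mean sample inhibition plus 3 SD, cut at about 24% in these data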;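 note: 0% = DMSO plus EC80 ATP and 100% = DMSO alone without ATP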
# M1 ag parental: counter-screen for M1 agonists: effect in parental CHO-K1 cells | Fluo-8 calcium fluorescence; scaled to maximal ATP response, vehicle zero | activation, % at 3 µM | hit rate 0.48% among 360,000 | AID 602248; in the data active = activation above about 15%;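 note: untransfected CHO-K1 host cells lacking M1 receptor as counterscreen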
# M1 antag: blocks human M1 muscarinic receptor; inhibition, % at 3 µM; P11229; hit rate 1.3% among 360,000; AID 588852; CHO-K1 hM1, Fluo-8 calcium fluorescence, ACh EC80 antagonist;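 active = percent inhibition above its own plate's cutoff, namely the mean of that plate's compound wells plus 3 SD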;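 note: peak over basal fluorescence ratio during 140 s after agonist addition; 0% = ACh EC80 plus DMSO and 100% = DMSO alone without agonist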
# Target sequence (P11229 whole entry, looked up): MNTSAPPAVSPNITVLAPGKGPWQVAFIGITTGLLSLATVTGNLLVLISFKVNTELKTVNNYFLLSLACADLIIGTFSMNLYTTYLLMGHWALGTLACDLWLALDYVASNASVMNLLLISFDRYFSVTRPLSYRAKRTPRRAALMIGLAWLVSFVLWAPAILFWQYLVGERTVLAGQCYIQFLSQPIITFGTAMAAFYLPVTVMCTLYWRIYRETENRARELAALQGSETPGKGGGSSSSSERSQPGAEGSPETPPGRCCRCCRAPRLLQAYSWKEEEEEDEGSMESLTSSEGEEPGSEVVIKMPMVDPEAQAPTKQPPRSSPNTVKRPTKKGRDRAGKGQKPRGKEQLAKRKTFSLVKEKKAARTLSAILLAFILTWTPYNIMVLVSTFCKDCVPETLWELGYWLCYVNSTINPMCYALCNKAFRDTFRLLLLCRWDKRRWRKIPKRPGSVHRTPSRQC
# M1 PAM: positive allosteric modulators of human M1 muscarinic receptor. P11229. CHO-K1 hM1, Fluo-8 calcium fluorescence, ACh EC20; 0% = ACh EC20, 100% = maximal ACh. activation, % at 3 µM. hit rate 0.088% among 360,000; in the data active = activation above about 19%, passing the limit was not always enough
# M1 ag: human M1 muscarinic receptor agonism | P11229 | CHO-K1 hM1, Fluo-8 calcium fluorescence, agonist mode; 0% DMSO, 100% acetylcholine EC100 | activation, % at 3 µM | hit rate 0.33% among 360,000 | AID 588814;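 active = activation above the run's mean compound activation plus 3 SD, cut at about 16% in these data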;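 note: peak over basal fluorescence ratio within a 140 s kinetic read after compound addition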
# The depositor's hits bear a star.
SMILES,CHO-K1 Ca PAM,CHO-K1 Ca antag,M1 ag parental,M1 antag,M1 PAM,M1 ag
O=C(Nc1ccc(-c2nc3cccnc3s2)cc1)c1cccnc1Cl,17.8,-9.7,3.1,-3.6,3.4,1.8
O=C(NNC(=S)NC(=O)c1ccccc1)c1cccc([N+](=O)[O-])c1,3.6,-13.0,12.4,1.8,-1.7,16.6*
CC(=O)N1CCN(c2ccccc2NC(=O)COc2cc(C)ccc2C(C)C)CC1,0.1,11.3,4.2,29.6*,-10.2,1.7
O=C(COC(=O)c1cc(S(=O)(=O)N2CCOCC2)ccc1F)NCCc1ccc(F)cc1,5.0,-16.9,3.7,-2.6,2.8,-3.5
O=C(NNC(=O)c1ccc(-n2cncn2)c([N+](=O)[O-])c1)c1cccc(Cl)c1,-16.4,47.5*,0.5,-6.5,5.0,-1.7
CC1(C)CC(=O)C=C(Nc2ccc(C(=O)O)cc2)C1,-5.9,18.3,-0.5,3.4,-8.1,-2.0
Cc1ccc(OCc2cn3cccnc3n2)cc1,-4.0,67.0*,95.3*,0.4,1.4,-4.6
Cc1ccc(NC(=O)CC2Oc3ccc(C)cc3NC2=O)cc1 (configuration not stated),0.2,9.0,0.3,-12.7,9.6,-2.5
Cc1cc2nc3c(=O)n(CCc4ccccc4)c(=O)[nH]c3nc2cc1N,10.4,2.1,26.0*,10.4,0.3,9.7
CC1(C(=O)Nc2ccc3c(c2)OCO3)CCN1C(=O)Cc1ccc(-c2ccccc2)cc1 (configuration not stated),15.8,8.1,10.4,37.9*,-17.1,7.1
Cc1ccccc1Nc1nc(N)nc(CSc2nc3ccccc3c(=O)n2CCCO)n1,18.7,-25.7,4.0,-14.9,-1.5,1.0
COc1ccc(S(=O)(=O)N2CCOCC2)cc1NC(=O)c1ccccc1C,6.0,11.0,2.5,0.6,1.7,-0.2
CC(C)CCC(CCN1CCOCC1)c1ccc2c(c1)OCO2 (configuration not stated),4.6,-2.4,0.0,10.6,-9.5,-6.3
CC(=O)Nc1cccc(-c2csc(C(C)(O)c3ccc(F)c(F)c3)n2)c1 (configuration not stated),6.6,-8.4,3.5,-8.4,2.3,-2.7
Nc1cccc2c1C(=O)N(C(=O)c1ccc(Cl)c(S(=O)(=O)N3CCCCCC3)c1)C2=O,10.4,-3.0,0.1,-24.2,2.4,-3.0
CCOc1ccc(NC(=O)CSc2ncn[nH]2)cc1,18.8,-6.3,0.9,-6.5,3.9,-3.7
Cc1cc(C)n(CCC(=O)N=Nc2c(O)[nH]c3ccc(Br)cc23)n1,-8.6,5.9,0.7,-21.6,16.5,0.7
NC(=O)c1cc(-c2ccccc2)sc1NC(=O)CN1CCCCC1,-11.8,24.9*,0.2,-2.1,-6.1,-3.2
Cc1ccc(C2C3=C(CCCC3=O)N=C3c4ccccc4C(=O)C32)cc1 (configuration not stated),16.3,-11.9,0.1,-4.4,9.8,-4.7
COc1cc(C(=O)NNC(=S)NC(=O)/C=C/c2ccccc2)cc(OC)c1OC,15.4,-7.6,11.3,-1.7,3.9,23.3*
Nc1ccc2nc(CCc3ccccc3)[nH]c2c1,9.3,-3.9,2.8,6.5,-7.5,-8.8
CN(C)CCNc1nc(-c2ccccc2F)c2sccc2n1,8.7,0.2,1.0,69.8*,-29.5,-7.8
C#CCOc1ccc(/C=C2/C(=O)N(c3cccc(C(=O)O)c3)N=C2C)cc1OC,-18.6,25.7*,-0.8,-6.8,9.2,0.6
CC(C)C(=O)N1CCN(c2ccc(NC(=O)COc3ccccc3[N+](=O)[O-])cc2)CC1,-19.0,39.7*,12.6,36.6*,-26.1,3.8
O=C(NC(=S)NCC1CCCO1)c1ccc(Cl)cc1Cl (configuration not stated),20.4,-4.1,15.2*,-3.0,1.4,-5.5
COc1ccc(CC(=O)Nc2cccc(-c3ccc4nnc(C)n4n3)c2)cc1OC,1.6,-9.6,2.0,-3.6,2.1,-2.7
Cc1csc(NC(=O)CSc2ccc([N+](=O)[O-])cn2)n1,18.4,-3.5,15.5*,-2.2,6.8,-3.5
CN1CCN(/N=C/c2ccc(OCc3ccccc3)cc2)CC1,0.2,-5.4,4.8,57.5*,-25.4,-5.0
